Results from the supplement of paper PMC6522484.
± gives the standard deviation of the averaged measurements.

What was measured:
DLD1 [1] = test: cell viability (CellTiter-Glo) relative to plate median (fraction of plate median); higher = more viable cells; settings: 10 µM, treatment time 24 h
Procedure, shortened: (§1)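 Colorectal cancer cells expressing a stably transduced lentiviral TCF/Wnt firefly luciferase reporter were treated in 384-well plates with kinase inhibitor library compounds at a final 10 µM for 24 h. Firefly luciferase or CellTiterGlo luminescence was then read on parallel plates. Well signals were normalised to the plate median (webcellHTS2, additive, no log transformation) and averaged over two independent replicates.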

HCT116 [2] = test: as above; settings: 10 µM; treatment time 24 h; reporter: TCF4/Wnt
Procedure, shortened: as §1

SW480 [3] = test: as above; settings: 10 µM; treatment time 24 h; reporter: 7TFP
Procedure, shortened: as §1

DLD1 [4] = test: TCF/Wnt firefly luciferase reporter signal relative to plate median (fraction of plate median); higher = higher Wnt reporter signal; settings: 10 µM, treatment time 24 h
Procedure, shortened: as §1

HCT116 [5] = test: as above; settings: 10 µM; treatment time 24 h; reporter: TCF4/Wnt
Procedure, shortened: as §1

SW480 [6] = test: as above; settings: 10 µM; treatment time 24 h; reporter: 7TFP
Procedure, shortened: as §1

| Compound | cell viability (DLD1 [1]; reporter: 7TFP) | cell viability (DLD1 [1]; reporter: TCF4/Wnt) | cell viability (HCT116 [2]) | cell viability (SW480 [3]) | TCF/Wnt firefly luciferase reporter signal (DLD1 [4]; reporter: 7TFP) | TCF/Wnt firefly luciferase reporter signal (DLD1 [4]; reporter: TCF4/Wnt) | TCF/Wnt firefly luciferase reporter signal (HCT116 [5]) | TCF/Wnt firefly luciferase reporter signal (SW480 [6]) |
| --- | --- | --- | --- | --- | --- | --- | --- | --- |
| COc1cc2nccc(Oc3ccc(NC(=O)C4(C(=O)Nc5ccc(F)cc5)CC4)cc3)c2cc1OC [XL-184 free base (Cabozantinib)] | 1 ± 0.08 | 1.02 ± 0.05 | 1.095 ± 0.0071 | 0.9465 ± 0.0035 | 1.14 ± 0.14 | 0.846 ± 0.078 | 1.05 ± 0.23 | 1.03 ± 0.1 |
| Cc1cc(C(=O)NOCCO)c(Nc2ccc(I)cc2F)n(C)c1=O | 1.19 ± 0.042 | 1.15 ± 0.042 | 0.889 ± 0.075 | 1.105 ± 0.0071 | 1.635 ± 0.0071 | 1.58 ± 0.25 | 1.17 ± 0.13 | 1.89 ± 0.22 |
| O=C(Cc1ccc(-c2ccc(OCCN3CCOCC3)cc2)cn1)NCc1ccccc1 | 0.891 ± 0.0014 | 1.005 ± 0.0071 | 0.745 ± 0.26 | 1.145 ± 0.0071 | 0.57 ± 0.038 | 0.908 ± 0.26 | 0.171 ± 0.0021 | 0.791 ± 0.047 |
| CN1CCN(c2cccc(Nc3nc4c(-c5ccc(S(C)(=O)=O)cc5)cccn4n3)c2)CC1 | 0.927 ± 0.013 | 0.896 ± 0.042 | 0.871 ± 0.031 | 1.055 ± 0.0071 | 0.96 ± 0.1 | 1.03 ± 0.057 | 1.32 ± 0.7 | 1.34 ± 0.56 |
| CS(=O)(=O)CCNCc1ccc(-c2ccc3ncnc(Nc4ccc(OCc5cccc(F)c5)c(Cl)c4)c3c2)o1 [Lapatinib Ditosylate (Tykerb)] | 1.06 ± 0.078 | 1.02 ± 0.03 | 0.972 ± 0.04 | 0.913 ± 0.035 | 1.27 ± 0.078 | 1.1 ± 0.042 | 1.25 ± 0.18 | 1.16 ± 0.057 |
| CO[C@H]1C[C@@H]2CC[C@@H](C)[C@@](O)(O2)C(=O)C(=O)N2CCCC[C@H]2C(=O)O[C@H]([C@H](C)C[C@@H]2CC[C@@H](O)[C@H](OC)C2)CC(=O)[C@H](C)/C=C(\C)[C@@H](O)[C@@H](OC)C(=O)[C@H](C)C[C@H](C)/C=C/C=C/C=C/1C [Rapamycin (Sirolimus)] | 1.07 ± 0.1 | 0.904 ± 0.15 | 0.95 ± 0.017 | 1.24 ± 0.014 | 1.07 ± 0.071 | 1.09 ± 0.26 | 1.38 ± 0.42 | 1.65 ± 0.11 |
| Cn1cc(-c2ccc3ncc(Cc4ccc5ncccc5c4)n3n2)cn1 | 1.045 ± 0.0071 | 1.06 ± 0.094 | 1.15 ± 0.028 | 0.911 ± 0.032 | 0.931 ± 0.021 | 0.769 ± 0.21 | 0.991 ± 0.61 | 0.587 ± 0.28 |
| CN(c1ncccc1CNc1nc(Nc2ccc3c(c2)CC(=O)N3)ncc1C(F)(F)F)S(C)(=O)=O | 0.974 ± 0.19 | 1.06 ± 0.071 | 0.698 ± 0.21 | 1.19 ± 0.11 | 0.732 ± 0.28 | 1.66 ± 0.33 | 0.2 ± 0.037 | 0.9115 ± 0.0064 |
| O=C(NC[C@H](O)CO)c1ccncc1Nc1ccc(I)cc1F | 1.15 ± 0.078 | 1.14 ± 0.071 | 0.817 ± 0.036 | 1.14 ± 0.028 | 1.71 ± 0.46 | 1.73 ± 0.54 | 1.18 ± 0.32 | 2.17 ± 0.11 |
| N#CC1(c2ccc(NC(=O)c3cccnc3NCc3ccncc3)cc2)CCCC1 [Apatinib (YN968D1)] | 1.14 ± 0.042 | 1.025 ± 0.0071 | 1.22 ± 0.035 | 0.912 ± 0.0092 | 0.975 ± 0.064 | 1.095 ± 0.0071 | 0.727 ± 0.39 | 0.761 ± 0.32 |
